# Reference: PubChem BioAssay
# The source made the active and inactive calls. The rule behind the calls is not given here.
# Target: Pantothenate synthetase (Mycobacterium tuberculosis (strain ATCC 25618 / H37Rv)) (UniProt P9WIL5)
# Assay: Recombinant Mtb pantothenate synthetase (PanC) inhibitors, coupled enzyme, confirmatory (AID 375);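 note: 0% = full reaction with vehicle and 100% = no enzyme background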
# Conditions: coupled enzyme assay; at 10 µM, hits give high values
# Pantothenate synthetase (Mycobacterium tuberculosis (strain ATCC 25618 / H37Rv)), sequence (P9WIL5 whole entry, looked up): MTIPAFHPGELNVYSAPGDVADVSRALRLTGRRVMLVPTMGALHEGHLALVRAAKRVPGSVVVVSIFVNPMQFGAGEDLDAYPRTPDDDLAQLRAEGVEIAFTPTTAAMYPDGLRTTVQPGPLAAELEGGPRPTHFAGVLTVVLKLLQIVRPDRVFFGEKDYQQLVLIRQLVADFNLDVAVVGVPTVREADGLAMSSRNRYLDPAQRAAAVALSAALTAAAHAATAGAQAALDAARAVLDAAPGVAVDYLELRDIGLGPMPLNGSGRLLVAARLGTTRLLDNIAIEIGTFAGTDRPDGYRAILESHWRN
row,SMILES,inhibition
1,O=C(O)c1oc2ccccc2c1-n1cccc1,6% (inactive)
2,O=C(c1ccco1)c1nnn(Cc2ccccc2)c1-c1ccccc1,1% (inactive)
3,O=c1cc(COn2nnc3ccc(C(F)(F)F)cc32)nc2sccn12,0% (inactive)
4,CC(C)(O)C1=NOC(c2ccccc2)C1 (stereo not given),0% (inactive)
5,COc1ccc2c(C(=O)CN(C)C3CCCCC3)c[nH]c2c1,0% (inactive)
6,CCOC(=O)c1c(C)n(C)c2ccc(OC)c(NC(=O)CCN3CCSCC3)c12,2% (inactive)
7,CCn1cc(C(=O)NC2CCc3ccccc32)c(=O)c2ccc(C)nc21 (stereo not given),0% (inactive)
8,O=C(Nc1ccc(Cl)c(C(F)(F)F)c1)N1CCCC(O)C1 (stereo not given),4% (inactive)
9,COC(=O)Cn1c(CCS(=O)(=O)c2ccc(C)cc2)nc2ccccc21,1% (inactive)
10,COc1cccc(-c2nc(CS(=O)(=O)CC(=O)N3CCN(c4ccccn4)CC3)c(C)o2)c1,5% (inactive)
11,COc1ccc(C(=O)NCc2nnc(SCC(=O)Nc3cc(C)cc(C)c3)o2)cc1OC,0% (inactive)
12,Cc1cccc(NC(=O)CSc2nnc(-c3cc(C)n(-c4ccccc4)c3C)o2)c1C,0% (inactive)
13,COCCN(C(=O)c1csnn1)C(C(=O)NC(C)(C)C)c1cccc(OC)c1 (stereo not given),1% (inactive)
14,CCOC(=O)C1CCN(C(=O)Nc2ccc3nc(C)c(C)nc3c2)CC1,0% (inactive)
15,CS(=O)(=O)N(CC(=O)NCc1ccncc1)Cc1ccc(Cl)cc1,0% (inactive)
16,C#CC1(O)CC(C)N(C)C(C)C1 (stereo not given),6% (inactive)
17,COc1cc(C(Nc2ccc3c(c2)OCO3)C(=O)NC2CCCCC2)cc(OC)c1OC (stereo not given),2% (inactive)
18,COc1ccc(C2(C(=O)Nc3c(C)n(C)n(-c4ccccc4)c3=O)CCCC2)cc1OC,1% (inactive)
19,Nc1ccc(-n2c(N)c(C(=O)NCc3ccc4c(c3)OCO4)c3nc4ccccc4nc32)cc1,14% (inactive)
20,CC12CCC(C(=O)O)(c3nc(C#N)c(C#N)nc31)C2(C)C (stereo not given),13% (inactive)

row,SMILES,inhibition
1,CCN(CC)CCNC(=O)CCn1c(=S)[nH]c2cc3c(cc2c1=O)OCO3,0% (inactive)
2,Cc1cc(Oc2ccccc2)nc(-c2ccccc2)n1,0% (inactive)
3,CCCc1cc(N2CCCC2)n2nc(C)c(-c3ccccc3)c2n1,0% (inactive)
4,CC(=O)CCc1ccc(OCCCCn2cncn2)cc1,0% (inactive)
5,CC1CCCN(C(=O)CN2C(=O)c3ccccc3C2=O)C1 (stereo not given),3% (inactive)
6,CC(C)[N+]1(C)[C@@H]2CC[C@H]1CC(OC(=O)C(CO)c1ccccc1)C2 (stereo not given in full),0% (inactive)
7,Cc1ccc(S(=O)(=O)NCCCNC(=O)N2CCOCC2)cc1,0% (inactive)
8,CCCCNC(=O)CN(C1CCCCC1)S(C)(=O)=O,8% (inactive)
9,COc1cc(OC)cc(C(=O)NCc2n[nH]c(=S)n2-c2ccccc2OC)c1,0% (inactive)
10,Cc1nnc(NC(=O)c2ccccc2F)s1,0% (inactive)
11,S=c1[nH]nc(Cc2ccccc2)n1Cc1ccco1,0% (inactive)
12,CCCn1c(=NC(C)=O)c(C#N)cc2c(=O)n3cccc(C)c3nc21,0% (inactive)
13,Cc1ccnc(NC(=O)C2CCCN(S(=O)(=O)c3cnc[nH]3)C2)c1 (stereo not given),0% (inactive)
14,COc1cc(OC)c(OC)cc1CN(C)CCc1ccccn1,3% (inactive)
15,Cc1ccccc1NS(=O)(=O)c1cc(C(=O)N2CCCC2)ccc1C,0% (inactive)
16,S=c1[nH]c2ccc(Cl)cc2[nH]1,9% (inactive)
17,COc1cc(C(N)=O)ccc1OCc1ccccc1,3% (inactive)
18,COc1ccccc1N1CCN(Cc2nnnn2CCc2ccccc2)CC1,0% (inactive)
19,COc1ccc(CCNC(=O)C2CC(=O)N(c3ccccc3)C2)cc1OC (stereo not given),0% (inactive)
20,COc1ccc(/C(O)=C2/C(=O)C(=O)N(CCCN(C)C)C2c2ccco2)cc1Cl (stereo not given),0% (inactive)
